# This is part of a sample that, as a whole, favours compounds with a hit. Of some 83,000 tested, about 20% had one in any assay.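 Negative percent growth values reflect cell death: -40 means 40% of the cells present at the start died, and -100 means all died.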 Unmarked numbers belong to inactive results. Activity calls are given as the source filed them. How the source made its calls: active means growth percent below 10; inactive means the rest.
# Test system: HL-60(TB) leukemia
# Assay: NCI-60 one-dose screen, 48 h (100 = growth as untreated, 0 = no growth, -100 = all killed)
# Conditions: 10 µM unless noted
row,SMILES,growth
1,CC(Oc1ccc(C(=O)O)cc1C(F)(F)F)c1ccc(Oc2ccccc2)cn1 (stereo not given),101%
2,O=C(Nc1cccc(-n2cc(-c3ccncc3)c(-c3ccc(Cl)c(O)c3)n2)c1)Nc1cc(C(F)(F)F)cc(C(F)(F)F)c1,-18.3% (active)
3,COc1ccc(/C=C/C(=O)OCC(=O)NNC(=O)c2ccccc2)cc1OC,72.2%
4,CCN1/C(=C/C(C)=C/c2sc3ccc4ccccc4c3[n+]2CC)Sc2ccc3ccccc3c21,-52.1% (active)
5,Cc1cc(C)n(-c2nnc3n2N=C(c2ccc(-c4ccccc4)cc2)CS3)n1,7.07% (active)
6,Oc1ccc2cc(Br)ccc2c1-c1c(O)ccc2cc(Br)ccc12,81.2%
7,CCN(CC)c1ccc(C(=O)c2ccccc2)cc1,87.4%
8,COc1cc(Nc2ccnc(NCCNc3ccnc4cc(Cl)ccc34)n2)cc(OC)c1,11.9%
9,CCOc1ccc(C(C)=O)cc1NC(=O)c1cccc(-c2nnn(CC)n2)c1,7.31% (active)
10,CC(C)NC(=O)OCc1c(COC(=O)NC(C)C)c(-c2ccc(Cl)c(Cl)c2)n2c1SCC2,7.43% (active)
11,Cc1ccc2c(-c3nnc(N)s3)cc(=O)oc2c1C,100%
12,C=CCn1c(SCC(=O)Nc2ccc(C(=O)/C=C/c3ccc(Cl)cc3)cc2)nnc1-c1cc(-c2ccccc2)nc2ccccc12,99.8%
13,CC[C@H](C)C(=O)O[C@H]1CCC=C2C=C[C@H](C)[C@H](CC[C@@H]3CC=CC(=O)O3)[C@H]21,-0.21% (active)
14,CCCCCCCCOc1ccc(/C=N/Nc2cc(C)nc3ccc(Br)cc23)cc1,60.4%
15,COc1ccc(C2Nc3ccccc3-n3cccc32)cc1 (stereo not given),113%
16,CCN(CC)CC(C)(C)C(=O)/C=C/c1ccccc1,26.2%
17,O=[N+]([O-])c1ccc([I+]c2ccccc2)cc1,21.5%
18,Cc1cc(N(CCCNc2ccnc3cc(Cl)ccc23)Cc2ccc3c(c2)OCO3)nc(N2CCCCC2)n1,-68.4% (active)
19,CC(=O)OCCc1ccccc1,92%
20,Cc1nc(Nc2ccc(N)cc2)c2ccccc2n1,62%

row,SMILES,growth
1,CS(=O)(=O)c1ccc(-c2[nH]c3ccc(F)cc3c2/C=N/O)cc1,101%
2,CC(C)CC(=O)Nc1n[nH]c2c1CN(C(=O)C1CCN(C)CC1)C2(C)C,-26.2% (active)
3,Cc1nn(-c2ccc(-c3ccc(OC(F)(F)F)cc3)cc2)c2nc(Cc3ccccc3)nc(N)c12,88.3%
4,CC(=O)CS(C)(=O)=O,100%
5,O=c1[nH]c(=O)n(C2CC(O)C(CO)O2)cc1CO (stereo not given),107%
6,Cc1cc(C)c2c(c1)N(C)c1ncnc(-n3c(C)nc4cc(C)ccc43)c1CC2C (stereo not given),1.64% (active)
7,COc1ccc(S(=O)(=O)N(C)c2oc(-c3ccc(Cl)cc3)nc2C#N)cc1,63.9%
8,CN1CCN(c2ccc3nc(-c4ccc5nc(-c6ccc(OCCC(C)(C)C)cc6)[nH]c5c4)[nH]c3c2)CC1,10.5%
9,CN(C)c1ccc(N=Cc2ccc(N3CCOCC3)cc2)cc1,16.6%
10,CCN(CC)CCNc1ccc(Cl)cc1Cl,92.9%
11,Cc1c(/C=C/[N+](=O)[O-])ccc2c1[nH]c1ccccc12,67.3%
12,O=C1Nc2ccc(Cl)cc2/C1=C/c1ccc[nH]1,102%
13,CCN(CC)c1ccc2nc3ccc(N=Nc4ccc(N(C)C)cc4)cc3[n+](-c3ccccc3)c2c1,-32.2% (active)
14,C=C1CCC2C3(C)COC(c4cccc(Cl)c4)OC3CCC2(C)C1/C=C/C1=CCOC1=O (stereo not given),33.7%
15,CCCCCCCC/C=C\CCCCCCCCOc1ccccc1CC(=O)NCC[N+](C)(C)C,67%
16,Cc1cc(O)c(C2=NN(c3ccc(S(N)(=O)=O)cc3)C(c3ccccc3Cl)C2)cc1Cl (stereo not given),-30.2% (active)
17,N#Cc1c2ccccc2c2n1-c1ccccc1OC(c1ccccc1)C2=O (stereo not given),43.4%
18,Cc1cccc(NC(=O)CCc2ccc(N3C(N)=NC(N)=NC3(C)C)cc2)c1,20.1%
19,O=C(NC1CCCC1)c1ccc(N2CCC(NCc3cccc(C(F)(F)F)c3)CC2)cc1,66.5%
20,CC1CCc2cc(F)cc3c(=O)c(C(=O)O)cn1c23 (stereo not given),107%

# — PubChem BioAssay (NCI)
